About 83,000 compounds went through this panel and 20% of them were active in at least one assay; those are over-represented in the sample as a whole.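 Single-concentration screen, 48 h exposure, 96-well plates. Endpoint: percent growth. Below 10 = active.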 Activity calls are given as the source filed them.

One test concerns RPMI-8226 leukemia. As to the kind of experiment: NCI-60 one-dose screen, 48 h (100 = growth as untreated, 0 = no growth, -100 = all killed). The note with it: 10 µM.
For the molecule `O=C(Nc1ccc(OCC(=O)c2ccc(Cl)cc2)cc1)Nc1ccc(Cl)c(C(F)(F)F)c1`, the growth is 12.2% (inactive).
In the case of `Cc1ccc2sc3c(c2c1)Oc1nc[nH]c(=O)c1C3c1cccc(F)c1` (stereo unspecified), the growth was 88.7% (inactive).
Same read-out and setting: to `Cc1cc(N=C2NC(=O)/C(=C/c3cc(C(C)(C)C)c(O)c(C(C)(C)C)c3)S2)n[nH]1` belongs 1.11% (active).
Still for that read-out and setting: next, `COc1ccc(C2c3sc4ccc(C)cc4c3Oc3nc[nH]c(=O)c32)cc1` (stereo unspecified): 90.8% (inactive); `COc1cccc(C(=O)CSc2nc(-c3ccc(OCc4ccccc4)c(OC)c3)c(C#N)c(=O)[nH]2)c1`: 102% (inactive).
With `Cc1ccc(COc2ccc(NC(=O)Nc3ccc(Cl)c(C(F)(F)F)c3)cc2)cc1`, the growth was 39.5% (inactive).
Still for that read-out and setting: to `O=C(O)CCN1C(=O)/C(=C/C=C/c2ccc([N+](=O)[O-])o2)SC1=S` belongs -19.3% (active).
The same measure, in the same setting: next, `CC(C)(C)c1cc(/C=C2\S/C(=N/c3ncn[nH]3)NC2=O)cc(C(C)(C)C)c1O`: 8.38% (active); `Cn1cc(/C=C(/SS/C(=C/c2cn(C)c3cccc(C(=O)O)c23)C(=O)O)C(=O)O)c2c(C(=O)O)cccc21`: 105% (inactive).
On the same count and under the same terms, to `COc1ccc(C(=O)COc2ccc(NC(=O)Nc3ccccc3)cc2)cc1` belongs 93.3% (inactive); to `CCn1c(SCC(=O)Nc2ccc(-c3nc4ccccc4[nH]3)cc2)nc2ccccc2c1=O`, -11.4% (active); to `O=C(Nc1ccc(OCc2ccc(F)cc2)cc1)Nc1ccc(Cl)c(C(F)(F)F)c1`, -1.27% (active).
Consider `O=C(CC(=O)Nc1ccc(Oc2ncnc3scc(Nc4n[nH]c(=S)s4)c23)cc1)Nc1ccc(Br)cc1`, for which the growth is 110% (inactive).
On the same count and under the same terms, to `COc1ccc(C(=O)COc2ccc(NC(=O)Nc3ccc(Cl)c(C(F)(F)F)c3)cc2)cc1` belongs 19.1% (inactive); to `O=C(Nc1ccc(Oc2ncnc3scc(Nc4n[nH]c(=S)s4)c23)cc1)C1(C(=O)Nc2cccc(C(F)(F)F)c2)CC1`, 110% (inactive); to `O=C1NC(=S)S/C1=C\c1cn(-c2ccccc2)nc1-c1ccc([N+](=O)[O-])cc1`, 2.45% (active).
Same read-out and setting: next, `O=C(CSc1nc2ccccc2c(=O)n1-c1ccc(Cl)cc1)Nc1ccc(-c2nc3ccc([N+](=O)[O-])cc3[nH]2)cc1`: 53% (inactive).

The next test concerns OVCAR-8 ovarian. Described as above. Particulars: 10 µM.
On to `COc1ccc(C2c3sc4ccc(C)cc4c3Oc3nc(N)nc(N)c32)cc1` (stereo unspecified), for which the growth is 87% (inactive).
Still for that read-out and setting: to `Cc1cc(N=C2NC(=O)S/C2=C\c2ccc(F)cc2)n[nH]1` belongs 12.2% (inactive).
Still for that read-out and setting: to `Cn1cc(-c2nnc(N)nc2-c2c[nH]c3ccccc23)c2cc(Br)cnc21` belongs 62% (inactive).
As for `O=C(CC(=O)Nc1ccc(Oc2ncnc3scc(Nc4n[nH]c(=S)s4)c23)cc1)Nc1ccc(Cl)cc1`, the growth is 93.5% (inactive).
On to `O=C1NC2C=CC=CC2/C1=C1/SC(=S)N(C2CC(=O)N(c3ccc(Br)cc3)C2=O)C1=O` (stereo unspecified), for which the growth is 97.6% (inactive).
Same read-out and setting: next, `CC1(C)CC(=O)C2=C(C1)N(Cc1ccc(C(=O)O)cc1)C1=C(C(=O)CC(C)(C)C1)C2c1ccc(Cl)cc1`: 105% (inactive); `Cc1ccc2c(c1)C(=O)/C(=C/c1ccc([N+](=O)[O-])cc1)S2`: 105% (inactive).
For the molecule `O=C(Nc1ccc(OCc2ccc(Cl)cc2)cc1)Nc1ccc(Cl)c(C(F)(F)F)c1`, the growth is 13.5% (inactive).
The same measure, in the same setting: to `Cn1cc(-c2nc(N)nnc2-c2c[nH]c3ccccc23)c2cc(Br)cnc21` belongs 5.76% (active); to `O=C(CSc1nc2ccccc2c(=O)n1-c1ccc(Cl)cc1)Nc1ccc(-c2nc3ccccc3[nH]2)cc1`, -17.8% (active).
On the same count and under the same terms, to `Cc1ccc2c(c1)C(=O)/C(=C/c1c[nH]c3ccccc13)S2` belongs 55.3% (inactive); to `COc1cccc(O)c1/C=C1\SCc2cc3c(OC)cccc3[o+]c21`, 107% (inactive).
The same measure, in the same setting: next, `COc1cc(C2CC(c3ccc(Oc4ccc(Cl)cc4)cc3)=NN2c2nc(-c3ccc(Cl)cc3)c(C#N)c(N3CCOCC3)n2)cc(OC)c1OC` (stereo unspecified): 104% (inactive); `O=C(Nc1ccc(OCC(=O)c2ccc(Cl)cc2)cc1)Nc1ccc(Cl)c(C(F)(F)F)c1`: 30.1% (inactive); `Cc1ccc2sc3c(c2c1)Oc1nc[nH]c(=O)c1C3c1cccc(F)c1` (stereo unspecified): 107% (inactive).
Consider `Cc1cc(N=C2NC(=O)/C(=C/c3cc(C(C)(C)C)c(O)c(C(C)(C)C)c3)S2)n[nH]1`, for which the growth is 8.93% (active).
On the same count and under the same terms, to `COc1ccc(C2c3sc4ccc(C)cc4c3Oc3nc[nH]c(=O)c32)cc1` (stereo unspecified) belongs 98.1% (inactive).
Take `COc1cccc(C(=O)CSc2nc(-c3ccc(OCc4ccccc4)c(OC)c3)c(C#N)c(=O)[nH]2)c1`: the growth was 105% (inactive).
On the same count and under the same terms, to `Cc1ccc(COc2ccc(NC(=O)Nc3ccc(Cl)c(C(F)(F)F)c3)cc2)cc1` belongs 80.4% (inactive); to `CC(C)(C)c1cc(/C=C2\S/C(=N/c3ncn[nH]3)NC2=O)cc(C(C)(C)C)c1O`, 10.8% (inactive); to `Cn1cc(/C=C(/SS/C(=C/c2cn(C)c3cccc(C(=O)O)c23)C(=O)O)C(=O)O)c2c(C(=O)O)cccc21`, 103% (inactive).
On to `COc1ccc(C(=O)COc2ccc(NC(=O)Nc3ccccc3)cc2)cc1`, for which the growth is 87.2% (inactive).
The same measure, in the same setting: next, `CCn1c(SCC(=O)Nc2ccc(-c3nc4ccccc4[nH]3)cc2)nc2ccccc2c1=O`: -85.5% (active); `O=C(Nc1ccc(OCc2ccc(F)cc2)cc1)Nc1ccc(Cl)c(C(F)(F)F)c1`: 12.8% (inactive); `O=C(CC(=O)Nc1ccc(Oc2ncnc3scc(Nc4n[nH]c(=S)s4)c23)cc1)Nc1ccc(Br)cc1`: 102% (inactive).
The same measure, in the same setting: to `COc1ccc(C(=O)COc2ccc(NC(=O)Nc3ccc(Cl)c(C(F)(F)F)c3)cc2)cc1` belongs 22.5% (inactive); to `O=C(Nc1ccc(Oc2ncnc3scc(Nc4n[nH]c(=S)s4)c23)cc1)C1(C(=O)Nc2cccc(C(F)(F)F)c2)CC1`, 103% (inactive).
The same measure, in the same setting: to `O=C1NC(=S)S/C1=C\c1cn(-c2ccccc2)nc1-c1ccc([N+](=O)[O-])cc1` belongs 18% (inactive); to `O=C(CSc1nc2ccccc2c(=O)n1-c1ccc(Cl)cc1)Nc1ccc(-c2nc3ccc([N+](=O)[O-])cc3[nH]2)cc1`, -87.5% (active).

The values are drawn from PubChem BioAssay (NCI).
